Measurements published in PubChem BioAssay (Tox21).
The source made the active and inactive calls. Calls follow the shape of the dose curve; as a rule, active = well fitted curve in the direction sought with a large enough effect in the repeat runs; inconclusive = weak or mixed curves; inactive = flat fitted curve, though single readings scatter.

Test: qHTS assay to test for compound auto fluorescence at 535 nm (green) in HEK293 cells (AID 720680)
Conditions: green autofluorescence 485/535 nm; series mostly up to 91.3 µM; fluorescence, % of fluorescein: at the top concentration
Excerpt: U.S. Tox21 Program National Center for Advancing Translational Sciences [NCATS] NIH Chemical Genomics Center [NCGC] U.S. Environmental Protection Agency [EPA] National Institutes of Environmental Health Sciences [NIEHS] National Toxicology Program [NTP] U.S. Food and Drug Administration [FDA] Tox21 Assay Overview: Compound auto fluorescence often interferes with screening of the compound library against various biological targets and signaling pathways. Some of these compounds may have fluorophoric properties. Such properties may interfere with the assay outputs resulting in false positives and/or negatives. To decrease such complications and ensure the compound activities are relevant in terms of biological response, the Tox21 10K compound library was screened for auto fluorescence. From the fluorophores used as reporter signals in our screening assays, the auto fluorescence equivalencies of compounds against three fluorophores have been evaluated: Triamterene, Fluorescein and Rose Bengal sodium for blue, green and red fluorescence, respectively. The fluorescence intensities were measured using Excitation/Emission wavelengths at 405/460nm, 485/535nm and 540/590nm for blue, green and red labels, respectively. This assay includes the green fluorescence data.
Tox21 Assay Protocol Summary: 2,000 HEK293 cells in 5 uL of culture medium containing 10% dialyzed FBS per well were dispensed into black wall/clear bottom 1536-well plates using a Multidrop Combi Dispenser (Thermo Scientific). The assay plates were incubated for 4-5 hr at 37C to allow cell attachment to the well bottom, followed by the transfer of 23 nL compound or DMSO vehicle by a pintool work station (Kalypsys, San Diego, CA). After the assay plates were incubated overnight at 37C and 5% CO2, fluorescence intensities in the assay plates were measured by an Envision (PerkinElmer, Shelton, CT) plate reader using three labels for measuring blue, green and red fluorescence at […] 460, 535 and 590nm respectively.
% is scaled to controls: 0 for no effect and ±100 for the full control effect.

SMILES | fluorescence, % of fluorescein | outcome
CC(C)(c1ccccc1)c1ccccc1 | 0.0158% (inactive) | –
C[C@]12CC[C@@H]3c4ccc(O)cc4CC[C@H]3[C@@H]1CC[C@@H]2OC(=O)CCC1CCCC1 | – | inactive
OC[C@H]1O[C@@H](n2cnc3c(=S)nc[nH]c32)[C@H](O)[C@@H]1O | 0.0594% [at 46 µM] (inactive) | –
CC(=O)NC1(c2cccc(F)c2)CCN(CC[C@@]2(c3ccc(Cl)c(Cl)c3)CN(c3ccccc3)C(=O)CO2)CC1 | 0.0392% (inactive) | –
CCCCCC[C@@H](O)C/C=C\CCCCCCCC(=O)OCC(O)CO (stereo not given in full) | -0.104% (inactive) | –
CC(O)c1ccccc1 (stereo not given) | 0.0324% [at 95.7 µM] (inactive) | –
CC1(C)[C@@H](OC(=O)CCC(=O)O)CC[C@]2(C)[C@H]3C(=O)C=C4[C@@H]5C[C@@](C)(C(=O)O)CC[C@]5(C)CC[C@@]4(C)[C@]3(C)CC[C@@H]12 | -0.0149% [at 18.6 µM] (inactive) | –
CCCCCCCCCCC(=O)O | 0.0775% [at 95.7 µM] (inactive) | –
NCCNCCO | -0.0199% [at 95.7 µM] (inactive) | –
CC/C=C1/OC(=O)c2ccccc21 | -0.17% (inactive) | –
N#[N+]c1ccc2c(S(=O)(=O)[O-])cccc2c1O | -0.128% (inactive) | –
Oc1cc2c(cc1O)[C@H]1c3ccc(O)c(O)c3OC[C@@]1(O)C2 | 3.29% [at 95.7 µM] (inactive) | –
O=C(O)C[C@H](NC(=O)OCc1ccccc1)C(=O)O | 0.0163% (inactive) | –
C=CCc1ccccc1OCC(O)CNC(C)C (stereo not given) | 0.107% [at 46 µM] (inactive) | –
c1cc(N(CC2CO2)CC2CO2)ccc1Cc1ccc(N(CC2CO2)CC2CO2)cc1 (stereo not given) | 0.0214% (inactive) | –
CCCC(=O)C(=O)O | 0.0509% (inactive) | –
C[C@H]1c2cccc(O)c2C(O)=C2C(=O)[C@]3(O)C(O)=C(C(N)=O)C(=O)[C@@H](N(C)C)[C@@H]3[C@@H](O)[C@@H]21 | -0.0876% [at 46 µM] (inactive) | –
N#CCCN(CCO)CCO | -0.178% (inactive) | –
O=C1c2ccccc2C(=O)C1(O)O | 0.109% (inactive) | –
CO[C@]1(NC(=O)CSC(F)F)C(=O)N2C(C(=O)O)=C(CSc3nnnn3CCO)CO[C@H]21 | -0.0353% [at 46 µM] (inactive) | –

SMILES | fluorescence, % of fluorescein | outcome
CCC(C)COC(C)=O (stereo not given) | -0.145% (inactive) | –
O=[N+]([O-])c1ccc(O/N=C/c2cc(Br)c(O)c(Br)c2)c([N+](=O)[O-])c1 | -0.192% (inactive) | –
CCCCC(CC)COP(=O)(O)O (stereo not given) | -0.012% [at 95.7 µM] (inactive) | –
OCCN1CCN(CCCN2c3ccccc3Sc3ccc(Cl)cc32)CC1 | -0.0167% [at 18.6 µM] (inactive) | –
C=C(C)CCCC(C)CCO (stereo not given) | -0.0097% (inactive) | –
C[C@@H]1CN(CCCn2c3ccccc3c3ccccc32)C[C@H](C)N1 | 0.0497% [at 46 µM] (inactive) | –
CN1C[C@H](C(=O)N[C@]2(C)O[C@@]3(O)[C@@H]4CCCN4C(=O)[C@H](Cc4ccccc4)N3C2=O)C[C@@H]2c3cccc4[nH]cc(c34)C[C@H]21 | 0.494% [at 46 µM] (inactive) | –
CCOC(=O)c1ccc(OCCN2C[C@H](O)[C@@H](O)[C@H](O)[C@H]2CO)cc1 | -0.168% [at 46 µM] (inactive) | –
CCC(=O)OC | -0.0007% (inactive) | –
CC(C)(O)c1ccc(CNC(=O)c2cccnc2Oc2ccc3nonc3c2)cc1 | 0.0242% (inactive) | –
O=C(O)c1cccc(-c2noc(-c3ccccc3F)n2)c1 | 0.0058% [at 46 µM] (inactive) | –
O=C1NCCN1CCO | 0.0701% [at 95.7 µM] (inactive) | –
CC1(CN2CCC(n3c(=O)[nH]c4ccccc43)CC2)OCc2ccccc2-n2cccc21 (stereo not given) | 0.109% [at 46 µM] (inactive) | –
C=C1c2cccc(O)c2C(O)=C2C(=O)[C@]3(O)C(O)=C(C(N)=O)C(=O)[C@@H](N(C)C)[C@@H]3[C@@H](O)[C@H]12 | 0.0422% [at 18.6 µM] (inactive) | –
C[C@@H](O)[C@H]1C(=O)N2C(C(=O)O)=C([C@H]3CCCO3)S[C@H]12 | -0.0662% [at 46 µM] (inactive) | –
NNC(=O)CP(=O)(c1ccccc1)c1ccccc1 | 0.053% [at 46 µM] (inactive) | –
CCCCCC#CC(=O)OC | 0.0437% (inactive) | –
Oc1cccc(Nc2ccccc2)c1 | 0.013% [at 95.7 µM] (inactive) | –
CC(C)Nc1cccnc1N1CCN(C(=O)c2cc3cc(NS(C)(=O)=O)ccc3[nH]2)CC1 | 0.0546% [at 46 µM] (inactive) | –
CCCCCC[C@@H](O)C/C=C\CCCCCCCC(=O)O | – | inactive
